Test results as given in PubChem BioAssay (Tox21).
Results filed as inconclusive are left out. The source made the active and inactive calls. Unless noted, the call rests on the fitted dose curve; in most records, active means well fitted curve in the direction sought with a large enough effect in the repeat runs; inconclusive means weak or mixed curves; inactive means no such curve, though single readings can be large; an effect the other way counts as inactive or inconclusive.

Experiments:
[1] = target: Thyrotropin receptor (Homo sapiens) (UniProt P16473); assay: qHTS assay to identify small molecule agonists of the thyroid stimulating hormone receptor (TSHR) signaling pathway (AID 1224843; calls by dose curve; further: nearly all actives have a fitted effect of over 45% in size)
Chain of Thyrotropin receptor (Homo sapiens) (P16473 whole entry, looked up): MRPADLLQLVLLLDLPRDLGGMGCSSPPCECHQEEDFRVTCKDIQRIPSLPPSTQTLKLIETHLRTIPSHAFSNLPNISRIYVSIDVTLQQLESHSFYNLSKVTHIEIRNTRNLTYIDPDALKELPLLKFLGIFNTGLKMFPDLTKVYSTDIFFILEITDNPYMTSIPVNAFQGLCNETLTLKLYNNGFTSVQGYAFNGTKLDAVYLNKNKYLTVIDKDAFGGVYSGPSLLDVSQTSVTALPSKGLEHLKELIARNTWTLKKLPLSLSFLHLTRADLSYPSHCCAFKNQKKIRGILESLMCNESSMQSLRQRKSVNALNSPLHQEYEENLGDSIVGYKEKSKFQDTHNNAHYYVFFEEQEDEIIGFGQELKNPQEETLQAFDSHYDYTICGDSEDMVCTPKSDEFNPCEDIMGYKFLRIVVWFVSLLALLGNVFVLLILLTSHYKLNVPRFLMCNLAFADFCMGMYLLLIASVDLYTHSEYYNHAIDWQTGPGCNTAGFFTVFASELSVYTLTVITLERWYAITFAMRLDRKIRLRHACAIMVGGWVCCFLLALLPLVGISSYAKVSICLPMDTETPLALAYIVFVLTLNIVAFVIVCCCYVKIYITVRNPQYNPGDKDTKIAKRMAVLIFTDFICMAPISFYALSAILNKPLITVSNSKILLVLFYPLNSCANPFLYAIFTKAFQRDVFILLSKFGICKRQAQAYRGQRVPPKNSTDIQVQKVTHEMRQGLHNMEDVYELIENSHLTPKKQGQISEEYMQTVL
Method in brief: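 Agonist activity read as cAMP rise via d2/cryptate HTRF competition, 1 h room-temperature detection, in HEK293 cells expressing TSHR. Fifteen-point titrations, each run in triplicate, with a 30 min room-temperature incubation beforehand.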

[2] = qHTS assay to identify small molecule agonists of the hypoxia (HIF-1) signaling pathway - cell viability counter screen (AID 1224844; calls by dose curve; further: nearly all actives have a fitted effect of over 50% in size)
Method in brief: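 HRE-bla ME-180; 0.5% dFBS; cpd 17 h, 37C, 5% CO2; CellTiter-Glo lum., 30 min RT, post-FRET read, same wells.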

[3] = qHTS assay to identify small molecule agonists of H2AX (AID 1224845; active means well fitted activation curve with a large enough effect in the signal ratio in the repeat runs, not every such curve was filed as active; the % refers to the signal ratio)
Method in brief: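 Phospho-H2AX Ser139 measured by HTRF (ex 320 nm; em 665 and 620 nm) after 24 hr antibody incubation. Compounds, 15 concentrations, 0.76% DMSO, were applied to CHO-K1 cells for 3hr at 37C before lysis.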

[4] = qHTS assay to identify small molecule agonists of the hypoxia (HIF-1) signaling pathway (AID 1224846; active means well fitted activation curve with a large enough effect in the signal ratio in the repeat runs, not every such curve was filed as active; the % refers to the signal ratio)
Method in brief: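 Reporter induction in HRE-bla ME-180 cells is taken as agonism: cells sit 5 hrs after plating, receive compounds or DMSO only, incubate 17 hrs at 37C under 5% CO2, and are loaded with CCF4-AM for beta-lactamase FRET measurement.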

[5] = qHTS assay to identify small molecule agonists of H2AX - cell viability counter screen (AID 1224847; calls by dose curve; further: top concentration of the series differs between compounds; nearly all actives have a fitted effect of over 30% in size)
Method in brief: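 We seed wild-type CHO-K1 cells overnight, treat them for 3 hr at 37C with compounds in 15-concentration series, and quantify remaining viability by CellTiter-Glo luminescence.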

[6] = qHTS assay to identify small molecule antagonists of the estrogen related receptor (ERR) signaling pathway from Tox21 library (AID 1224848); further: nearly all actives have a fitted effect of over 50% in size
Method in brief: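 Luciferase luminescence (ONE-Glo, 30 min room temperature) was the read-out. Cells of the NTP-supplied ERR line, 2,000 per well, were given 6 h at 37 C before compound addition in DMSO and 18 h exposure at 37 C.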

[7] = qHTS assay to identify small molecule agonists of the estrogen related receptor (ERR) signaling pathway from Tox21 library (AID 1224849; calls by dose curve; further: nearly all actives have a fitted effect of over 15% in size); details: ERR reporter cell line, ONE-Glo luciferase, 18 h; at 92.4 µM (top of the series) unless noted
Method in brief: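 Tox21 compounds tested for ERR agonism in an NTP reporter cell line: 18 h treatment at 37 C, then ONE-Glo luminescence.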

[8] = qHTS RealTime-Glo MT Cell Viability Assay in HepG2 cells - 24 hour (AID 1224867); further: nearly all actives have a fitted effect of over 50% in size
Method in brief: (§1)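 Compound treatment began 5 h after plating HepG2 cells (600/well) with NanoLuc luciferase and prosubstrate. Plates stayed at 37 C for 40 h; luminescence was captured at six time points, 0 h through 40 h.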

[9] = qHTS RealTime-Glo MT Cell Viability Assay in HEK293 cells - 32 hour (AID 1224868); further: top concentration of the series differs between compounds; nearly all actives have a fitted effect of over 50% in size
Method in brief: (§2)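 Quantitative high-throughput screen of the Tox21 10K library in HEK293: cells and RealTime-Glo reagents plated together, compound added at 5 h, luminescence monitored through 40 h at 37 C.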

[10] = A CellTox Green Cytotoxicity Assay to monitor cytotoxicity in HEK293 cells - 0 hour (AID 1224869); further: nearly all actives have a fitted effect of over 50% in size
Method in brief: (§3)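 Tox21 screen in HEK293: membrane-impermeant cyanine dye fluoresces on binding dead-cell DNA; compound pinned 5 h post-seeding, plates held at 37 C, signal read repeatedly through 40 h.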

[11] = qHTS RealTime-Glo MT Cell Viability Assay in HepG2 cells - 40 hour (AID 1224870); further: nearly all actives have a fitted effect of over 50% in size
Method in brief: (§4)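 Real-time viability: cells seeded at 600 per well together with NanoLuc and cell-permeant prosubstrate, compounds added after 5 h incubation. Luminescence tracked at 0, 8, 16, 24, 32 and 40 h of exposure.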

[12] = A CellTox Green Cytotoxicity Assay to monitor cytotoxicity in HEK293 cells - 40 hour (AID 1224871); further: nearly all actives have a fitted effect of over 45% in size
Method in brief: as §3

[13] = qHTS RealTime-Glo MT Cell Viability Assay in HEK293 cells - 16 hour (AID 1224872)
Method in brief: as §2

[14] = qHTS RealTime-Glo MT Cell Viability Assay in HepG2 cells - 8 hour (AID 1224873); further: nearly all actives have a fitted effect of over 55% in size
Method in brief: as §4

[15] = qHTS RealTime-Glo MT Cell Viability Assay in HEK293 cells - 40 hour (AID 1224874); details: RealTime-Glo luminescence; max response: stronger effect = lower value; further: nearly all actives have a fitted effect of over 50% in size
Method in brief: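 HEK293 + NanoLuc + prosubstrate, 600 cells/well; 5 h, 37 C/5% CO2; compound 23 nL in DMSO by pintool; 37 C; luminescence read at 0, 8, 16, 24, 32 and 40 h time points.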

[16] = A CellTox Green Cytotoxicity Assay to monitor cytotoxicity in HEK293 cells - 24 hour (AID 1224875); further: nearly all actives have a fitted effect of over 45% in size
Method in brief: as §3

[17] = A CellTox Green Cytotoxicity Assay to monitor cytotoxicity in HepG2 cells - 16 hour (AID 1224876); further: nearly all actives have a fitted effect of over 45% in size
Method in brief: (§5)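 Measurements at 0, 8, 16, 24, 32 and 40 h of treatment captured CellTox Green fluorescence in HepG2 cells that had been co-plated with reagent and preincubated 5 h at 37 C/5% CO2.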

[18] = qHTS RealTime-Glo MT Cell Viability Assay in HepG2 cells - 32 hour (AID 1224877); further: nearly all actives have a fitted effect of over 55% in size
Method in brief: as §1

[19] = A CellTox Green Cytotoxicity Assay to monitor cytotoxicity in HepG2 cells - 24 hour (AID 1224878); further: nearly all actives have a fitted effect of over 45% in size
Method in brief: as §5

[20] = A CellTox Green Cytotoxicity Assay to monitor cytotoxicity in HepG2 cells - 40 hour (AID 1224879); further: nearly all actives have a fitted effect of over 40% in size
Method in brief: as §5
On the % scale 0 is the no-effect control and ±100 the full control effect.

Clc1nc(Cl)nc(Nc2ccccc2Cl)n1
inactive: Potency [1] | Potency [2] | outcome [3] | outcome [4] | Potency [5] | Potency [6] | activity change, positive = activation [7] 2.23% | Potency [8] | Potency [9] | outcome [10] | Potency [11] | Potency [12] | Potency [13] | outcome [14] | max response [15] 11.5% | Potency [16] | Potency [17] | Potency [18] | Potency [19] | Potency [20]

CCC(C)C(C)(COC(N)=O)COC(N)=O (stereo not drawn)
inactive: Potency [1] | Potency [2] | outcome [3] | outcome [4] | Potency [5] | Potency [6] | activity change, positive = activation [7] 1.95% [at 42.5 µM] | Potency [8] | outcome [10] | Potency [11] | Potency [12] | Potency [13] | outcome [14] | max response [15] 3.68% | Potency [16] | Potency [17] | Potency [18] | Potency [19] | Potency [20]

BrCCc1ccccc1
inactive: Potency [1] | Potency [2] | outcome [3] | outcome [4] | Potency [5] | Potency [6] | activity change, positive = activation [7] 0.561% | Potency [8] | Potency [9] | outcome [10] | Potency [11] | Potency [12] | Potency [13] | outcome [14] | max response [15] -1.95% | Potency [16] | Potency [17] | Potency [18] | Potency [19] | Potency [20]

O=C(O)CBr
inactive: Potency [1] | Potency [2] | outcome [3] | outcome [4] | Potency [5] | Potency [6] | activity change, positive = activation [7] -0.0549% | Potency [8] | Potency [9] | outcome [10] | Potency [11] | Potency [12] | Potency [13] | outcome [14] | max response [15] -0.861% | Potency [16] | Potency [17] | Potency [18] | Potency [19] | Potency [20]

O=C(Cl)OCc1ccccc1
inactive: Potency [1] | Potency [2] | outcome [3] | outcome [4] | Potency [5] | Potency [6] | activity change, positive = activation [7] 6.05% | Potency [8] | Potency [9] | outcome [10] | Potency [11] | Potency [12] | Potency [13] | outcome [14] | max response [15] 10.6% | Potency [16] | Potency [17] | Potency [18] | Potency [19] | Potency [20]

CCSC(=O)Cl
inactive: Potency [1] | Potency [2] | outcome [3] | outcome [4] | Potency [5] | Potency [6] | activity change, positive = activation [7] 13.4% | Potency [8] | Potency [9] | outcome [10] | Potency [11] | Potency [12] | outcome [14] | max response [15] 15.5% | Potency [16] | Potency [17] | Potency [18] | Potency [19] | Potency [20]
